Experimental findings from PubChem BioAssay AID588397 (National Center for Advancing Translational Sciences (NCATS), 2011) are described below.

About 1,000 (77%) of roughly 1,300 compounds were called active. Inconclusive results (about 7%) are left out. The set was probably picked from earlier hits. Some of the results follow. Unmarked numbers belong to inactive results. Calls come from the whole dose curve; as a rule, active = well fitted inhibition curve with a large enough effect; inconclusive = small, poorly fitted or top-dose-only effect; inactive = no such curve, though single readings can be large or run the other way.
% is set by controls: 0 for no effect and ±100 for the full control effect; potency is the fitted concentration of half-maximal effect.

The assay in a line: qHTS of small molecules that selectively kill Giardia lamblia: Hit Validation.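 Note: viability measured as ATP content by luminescence so killing lowers signal; nearly all actives have a fitted effect of over 65% in size.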 The conditions noted are these: Giardia lamblia trophozoite viability, dose-response; series mostly up to 38.3 µM; activity change, negative = killing: at the top concentration. From the text:
Giardia lamblia is a human pathogen afflicting impoverished nations, and the most common cause of outbreaks of diarrhea in the United States. Giardia has been classified by the CDC as a category B bioterrorism organism. The favored anti giardiasis drugs in the US are metronidazole or tinidazole, compounds that have undesirable side effects. Moreover, increasing resistance to drug regimes and recurrence are a concern. It is thus clear that alternative drug treatments are needed.
In a collaboration between the University of Maryland, College Park and the NIH Chemical Genomics Center, a bioluminescence Giardia viability assay based on the trophozoites' ATP content was developed. This assay is suitable for high throughput screening, and miniaturized the assay for compound screening in 1536-well plates. The goal of the project is to screen the Molecular Libraries Small Molecule Repository (MLSMR) for compounds that selectively kill Giardia trophozoites.
NIH Chemical Genomics Center [NCGC]
NIH Molecular Libraries Probe Centers Network [MLPCN]
Assay Submitter (PI): Osnat Herzberg, University of Maryland, College Park, MD.
1. Dispense 2 ul/well media
2. Dispense 23 nl/well compounds
3. Dispense 4 ul/well Giardia trophozoites at a concentration of 100 cells/well
4. Incubate 48 hrs at 37 deg C anaerobically
5. Dispense 4 ul/well ATPLite 1-Step Luminescence assay kit
6. Incubate 15-30 min at room temperature
7. Read luminescence signal on ViewLux plate reader
(Quantitative high-throughput screening tests each substance at several concentrations.)
`O=C(CSc1ccsc1[N+](=O)[O-])NCCc1ccc(Cl)cc1`: the Potency was 1300 nM (active). Regarding `O=C(CSc1ccsc1[N+](=O)[O-])NCCc1ccccc1`, the Potency was 818 nM (active). Still for that read-out and setting: for `CCc1cccc(N=c2c([N+](=O)[O-])nn(-c3ccc(Cl)cc3)n2O)c1` the value was 1450 nM (active); for `CN=c1c([N+](=O)[O-])nn(-c2ccc3c(c2)OCCO3)n1O`, 4100 nM (active); for `O=[N+]([O-])c1nn(-c2ccc3c(c2)OCCO3)n(O)c1=NCCC1=CCCCC1`, 1630 nM (active). On the same count and under the same terms, for `COc1cc(N=c2c([N+](=O)[O-])nn(-c3ccc4c(c3)OCCO4)n2O)cc(OC)c1` the value was 5160 nM (active); for `Cc1cc(C)cc(N=c2c([N+](=O)[O-])nn(-c3ccc4c(c3)OCCO4)n2O)c1`, 729 nM (active). On the same count and under the same terms, for `CCc1cccc(N=c2c([N+](=O)[O-])nn(-c3ccc4c(c3)OCCO4)n2O)c1` the value was 818 nM (active). Consider `O=[N+]([O-])c1nn(-c2ccc3c(c2)OCCO3)n(O)c1=NCCCO`, for which the Potency was 2050 nM (active). Consider `Cn1nc(-c2ccc(Cl)cc2)nc2c(=O)n(C)c(=O)nc1-2`, for which the Potency was 130 nM (active). For the compound `Cn1nc(-c2cccnc2)nc2c(=O)n(C)c(=O)nc1-2`, the Potency was 4100 nM (active). For the compound `Cn1nc(-c2ccc(F)cc2)nc2c(=O)n(C)c(=O)nc1-2`, the Potency was 103 nM (active). Same read-out and setting: for `Cn1nc(-c2ccncc2)nc2c(=O)n(C)c(=O)nc1-2` the value was 1160 nM (active); for `CCCc1nc2c(=O)n(C)c(=O)nc-2n(C)n1`, 326 nM (active); for `COc1ccc(-c2nc3c(=O)n(C)c(=O)nc-3n(C)n2)cc1`, 163 nM (active). `C[C@H]1CN=C(N(C)C)N1CCC1CCCC1`: the “activity change, negative = killing” value was 2.7%. Turning to `Cc1cc(=O)oc2cc(O)c(N=Nc3ccccc3)cc12`, the Potency was 1030 nM (active). In the case of `O=C(Nc1c(Cl)ccc2nsnc12)c1ccc([N+](=O)[O-])o1`, the Potency was 1300 nM (active). The same measure, in the same setting: the figure for `Cc1ccc2nsnc2c1NC(=O)c1ccc([N+](=O)[O-])o1` is 3260 nM (active). In the case of `NC(=S)NN=C1CCCCCCCC1`, the Potency is 23100 nM (active). Same read-out and setting: the figure for `Cc1ncc([N+](=O)[O-])n1CCOC(=O)NC(NCc1ccccc1)C(Cl)(Cl)Cl` (stereo not given) is 206 nM (active). Still for that read-out and setting: the figure for `Cc1ncc([N+](=O)[O-])n1CCOC(=O)NC(NCc1cccnc1)C(Cl)(Cl)Cl` (stereo not given) is 460 nM (active). For `O=C1S/C(=C\c2ccc(O)c([N+](=O)[O-])c2)C(=O)N1c1ccccc1Cl`, the Potency is 1630 nM (active). On the same count and under the same terms, for `O=C1S/C(=C\c2ccc(O)c([N+](=O)[O-])c2)C(=O)N1Cc1cccc([N+](=O)[O-])c1` the value was 818 nM (active); for `O=C1/C(=C/c2ccc(O)c([N+](=O)[O-])c2)SC(=S)N1Cc1ccccc1`, 1450 nM (active). `Cc1ncc([N+](=O)[O-])n1CCOC(=O)NC(NCc1ccccc1Cl)C(Cl)(Cl)Cl` (stereo not given): the Potency was 146 nM (active). With `CC1CCN(S(=O)(=O)c2cn(C)c(=O)n(C)c2=O)CC1`, the “activity change, negative = killing” value was -33.1%. As to `CC(=O)OCc1c(COC(C)=O)[n+](=O)c2ccccc2n1[O-]`, the Potency is 5790 nM (active). The same measure, in the same setting: the figure for `CC(=O)c1c(C)n([O-])c2cc(F)c(F)cc2[n+]1=O` is 4100 nM (active); for `O=C(Nc1ccc2oc(-c3ccncc3)nc2c1)c1ccc([N+](=O)[O-])o1` it is 918 nM (active); for `O=C(Nc1ccc2oc(-c3cccnc3)nc2c1)c1ccc([N+](=O)[O-])o1` it is 918 nM (active). Same read-out and setting: for `O=C(Nc1ccc2oc(-c3ccccc3F)nc2c1)c1ccc([N+](=O)[O-])o1` the value was 818 nM (active); for `Cc1cnc(N=Nc2ccccc2)[nH]1`, 9180 nM (active); for `O=C(NCCCO)c1cc([N+](=O)[O-])cc2c1C=Cc1ccccc1O2`, 11600 nM (active).

Turning to `CC(=O)c1c(C)n([O-])c2ccccc2[n+]1=O`, the Potency was 650 nM (active).

Regarding `Cc1ccc(/C=C/C(=O)NCC2COc3ccccc3O2)o1` (stereo not given), the “activity change, negative = killing” value is -42.4%.

Take `CC(=O)c1c(C)n([O-])c2ccc(C)cc2[n+]1=O`: the Potency was 410 nM (active). Same read-out and setting: for `CC(=O)c1c(C)n([O-])c2cc(C)ccc2[n+]1=O` the value was 818 nM (active). In the case of `COc1cccc(/C=C2\Oc3ccc(O)cc3C2=O)c1O`, the Potency is 3260 nM (active). Still for that read-out and setting: for `COc1ccc2c(c1)[n+](=O)c(C(C)=O)c(C)n2[O-]` the value was 4100 nM (active).

As for `COc1ccc(OCC(=O)NNC(=O)C2CCN(c3ncnc4sc(C)c(C)c34)CC2)cc1`, the “activity change, negative = killing” value was -39.1%. As for `COc1ccc(/C(O)=C2/C(=O)C(=O)N(CCCN3CCOCC3)C2c2ccc(N(C)C)cc2)cc1` (stereo not given), the “activity change, negative = killing” value is -18.1%. Turning to `Cn1c(-c2ccc(C(=O)c3ccccc3)s2)nc2ccccc21`, the Potency is 3260 nM (active). The same measure, in the same setting: the figure for `O=[N+]([O-])c1ccc2nc(-c3ccc(OC(F)F)cc3)cn2c1` is 2310 nM (active); for `COc1ccc(-c2cn3cc([N+](=O)[O-])ccc3n2)cc1OC` it is 1830 nM (active).
